Assay outcomes: PubChem, National Center for Advancing Translational Sciences (NCATS)
Sm TGR block: blocks Schistosoma mansoni thioredoxin glutathione reductase; Q962Y6; purified TGR, DTNB reduction, TNB absorbance 405 nm; Potency, µM (doses to about 114 µM), for inactives: top-dose activity change, negative = inhibition, usual class: inhibitors; 360,000 tested, 3% active; further: potency means the concentration at half of the fitted maximal effect; on the % scale 0 is the no-effect control and ±100 the full control effect; nearly all actives have a fitted effect of over 60% in size
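First, TGR (20 nM dispensed) and NADPH were mixed with compound. Second, a 15 min room-temperature incubation followed. Third, further NADPH and then DTNB were added to start the reaction. Finally, TNB absorbance was monitored kinetically.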
Shiga toxin inh: inhibitors of Shiga toxin in Vero cells | 290,000 tested, 9.2% active | Vero cells, Shiga toxin protein synthesis inhibition reporter | inhibition, % at 38.7 µM | AID 2315; in the data active means inhibition mostly above about 28%, no sharp cut-off; inactive means mostly below about 43%; further: 0% is about no effect
LmPK inhibitor: blocks Leishmania mexicana pyruvate kinase activity | AID 1721 | Q27686 | purified LmPK, Kinase-Glo ATP luminescence, 1 h | 290,000 tested, 0.37% active | Potency, µM (doses to about 57.5 µM), inactives show at the top dose activity change, negative = inhibition, actives largely listed as inhibitors; further: potency means the concentration at half of the fitted maximal effect; on the % scale 0 is the no-effect control and ±100 the full control effect
Target sequence (Q27686 whole entry, looked up): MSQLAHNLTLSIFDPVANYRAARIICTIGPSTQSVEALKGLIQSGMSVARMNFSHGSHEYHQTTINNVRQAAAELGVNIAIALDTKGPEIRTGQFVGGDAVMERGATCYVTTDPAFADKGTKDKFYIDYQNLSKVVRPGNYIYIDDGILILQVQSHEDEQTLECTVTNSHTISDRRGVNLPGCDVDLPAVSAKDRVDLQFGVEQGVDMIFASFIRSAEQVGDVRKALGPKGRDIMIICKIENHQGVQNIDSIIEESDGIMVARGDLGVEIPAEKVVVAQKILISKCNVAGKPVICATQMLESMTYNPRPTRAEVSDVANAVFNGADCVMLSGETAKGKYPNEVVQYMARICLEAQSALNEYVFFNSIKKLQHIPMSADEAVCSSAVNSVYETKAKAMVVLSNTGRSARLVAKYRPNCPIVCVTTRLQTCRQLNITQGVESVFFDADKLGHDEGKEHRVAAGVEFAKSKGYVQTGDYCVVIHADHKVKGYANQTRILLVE
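Kinase-Glo luminescence read after 1 h RT reaction of 0.1 nM LmPK with 0.5 mM PEP and 0.1 mM ADP. Activity scaled between uninhibited and enzyme-free controls.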
Tb PYK inh: T. brucei pyruvate kinase inhibition; Q57TT1; 410,000 tested, 0.12% active; AID 624173; TbPYK enzyme, Kinase-Glo Plus ATP luminescence, 45 min; Potency, µM (highest dose often 76.8 µM), for the others: at the highest dose activity, negative = inhibition, actives largely listed as inhibitors; further: potency means the concentration at half of the fitted maximal effect; on the % scale 0 is the no-effect control and ±100 the full control effect; nearly all actives have a fitted effect of over 50% in size
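Activity of T. brucei pyruvate kinase was followed by Kinase-Glo Plus luminescence after the enzyme reacted 45 min at room temperature with 130 uM ADP (final) and substrate. Test compounds were added before ADP at multiple concentrations.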
CHX counter: affects cycloheximide protein synthesis inhibition readout, counter-screen; max response, %; AID 2314; 300,000 tested, 12% active; cell reporter, cycloheximide protein synthesis inhibition counterscreen; in the data active means max response mostly above about 13%, no sharp cut-off; inactive means mostly below about 14%; further: read at 38.3 µM for the half of the compounds with a filed dose; 0% is about no effect
FBPA Giardia inh: inhibitors of Giardia lamblia fructose-1,6-bisphosphate aldolase; A8B2U2; purified Giardia FBPA; Potency, µM (series often up to 59.6 µM), inactives show at the highest dose activity, negative = inhibition, most hits filed as inhibitors; 290,000 tested, 0.71% active; further: potency means the concentration at half of the fitted maximal effect; on the % scale 0 is the no-effect control and ±100 the full control effect; nearly all actives have a fitted effect of over 55% in size
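40 nM FBPA preincubated 10 min at RT with compound (up to 57.5 uM final), then substrate plus GAPDH/TPI/NAD/arsenate coupling and diaphorase/resazurin added. Fluorescence read after 20 min at RT, 525/598 nm.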
Starred values were filed as active, the others as inactive; ? = inconclusive; nt = no result shown; [ ] = remark or other dose. Shown is part of a subset that was picked to be rich in hits. Unless noted, the call rests on the fitted dose curve; in most records, active means well fitted curve in the direction sought with a large enough effect; inconclusive means small, poorly fitted or top-dose-only effect, or another doubt; inactive means no such curve, though single readings can be large; an effect the other way counts as inactive or inconclusive.

SMILES	Sm TGR block	Shiga toxin inh	LmPK inhibitor	Tb PYK inh	CHX counter	FBPA Giardia inh
Cn1c(SCc2nc3ccccc3[nH]2)nnc1-c1cccs1	6%	-8	0%	4%	5	10%
CCOC(=O)Cc1csc(NC(=O)CSc2nc(=O)[nH]c3c2CCCC3)n1	0%	nt	nt	-5%	nt	nt
Cc1ccc(Sc2cc(NCCCO)c([N+](=O)[O-])c3nonc23)cc1	3.5µM*	-8	4%	-17%	6	?
O=C(CC(SCCO)c1ccc2c(c1)OCO2)c1cccs1 (configuration not stated)	-4%	59	-23%	-31%	29*	2%
CCn1c(SCC(=O)NCc2ccco2)nnc1C1CCCC1	40µM*	7	1%	3%	-1	6%
CCC[C@H]1C[C@H](C(=O)NC(C(C)Cl)C2O[C@@H](SC)C(OP(=O)(O)O)[C@@H](O)[C@@H]2O)N(C)C1 (some centres not stated)	nt	-5	nt	4%	-7	10%
CCOc1cc(S(=O)(=O)NCCc2c(C)[nH]c3ccc(C)cc23)ccc1F	7%	nt	nt	3%	nt	nt
OCCNCCCOc1cccc(Cl)c1Cl	nt	nt	nt	nt	nt	-2%
CCOC(=O)c1sc(N2C(=O)c3oc4ccc(F)cc4c(=O)c3C2c2ccc(O)cc2)nc1C (configuration not stated)	8%	nt	nt	3%	nt	nt
N#Cc1c(-c2ccccc2)cc(-c2ccco2)c(C#N)c1N	2.8µM*	27	-7%	nt	21	?
O=C1OC(C(=O)Nc2cc(C(F)(F)F)ccc2Cl)Cc2ccccc21 (configuration not stated)	-2%	nt	nt	0%	nt	nt
COc1ccc(C2=NS(=O)(=O)N(C)C(C(=O)Nc3ccc(OC(F)(F)F)cc3)=C2)cc1	-1%	nt	nt	3%	nt	nt
Cc1ccccc1CS(=O)(=O)c1ccc(C(=O)N2CCOCC2)cc1[N+](=O)[O-]	?	-3	1%	-6%	-1	-8%
O=C(CCCOc1ccccc1)N1CCCCC1	4%	17	5%	3%	55*	3%
CNC(=O)c1csc(-c2ccc(Cl)cc2)n1	-4%	47*	-7%	-2%	38*	4%
Clc1cc(Cl)c2nc(N3CCCC3)sc2c1	nt	nt	nt	-16%	nt	nt
CCOC(=O)Cc1csc(NC(=O)c2ccc(NC(C)=O)cc2)n1	-9%	29	-2%	4%	4	-16%
Cc1nc(C)c(-c2ccc(SCC(=O)Nc3ccc(Cl)c(Cl)c3)nn2)s1	8%	nt	nt	-1%	nt	nt
N=c1oc2ccccc2cc1C(=O)Nc1ccc(F)cc1	3%	92*	-22%	-6%	29*	-3%
Cc1cnc(NC(=O)CSc2nnc(Cc3ccccc3)o2)s1	2%	-1	-4%	1%	0	0%
CCc1noc(C)c1C(=O)Nc1cc(S(=O)(=O)N2CCOCC2)ccc1N1CCN(CC)CC1	-4%	nt	nt	-4%	nt	nt
COc1ccc(C(=O)NNC2=CC(=O)CC(C)(C)C2)cc1	?	-4	2%	0%	-2	-14%
COCC(C)NC(=O)c1ccc2c(c1)S(=O)(=O)c1ccccc1C2=O (configuration not stated)	-3%	-13	0%	-6%	9	nt
O=C(Nc1ccccc1)Nc1ccc(C(=O)N2CCOCC2)cc1	14%	62*	13µM*	?	46*	0%
CCn1c(SCC(=O)c2ccccc2)nnc1-c1cnccn1	-12%	107*	-2%	-25%	52*	?
SMILES	Sm TGR block	Shiga toxin inh	LmPK inhibitor	Tb PYK inh	CHX counter	FBPA Giardia inh
Cc1ccc(-c2cc(C(=O)O)c3ccccc3n2)c(C)c1	-1%	5	-5%	1%	18*	10%
O=C(Nc1ccccc1F)NC1CCCc2ccccc21 (configuration not stated)	0%	34*	6%	0%	12	-9%
CCC(C)(C)NC(=O)c1ccc2c(c1)OCCO2	11%	45	0%	0%	16*	5%
CCOc1ccc(OCC)c(NS(=O)(=O)c2cc(-c3onc(C)c3C)ccc2OC)c1	16%	nt	nt	1%	nt	nt
O=C1CC(N2CCN(c3ccccn3)CC2)C(=O)N1CC(c1ccccc1)c1ccccc1 (configuration not stated)	7.1µM*	9	2%	-7%	0	-5%
COC(=O)C[C@H]1C[C@H]2c3cc(NC(=O)C4CCOCC4)ccc3O[C@H]2[C@H](CO)O1	nt	nt	nt	-1%	nt	nt
O=C(NCCc1ccccn1)c1cc2ccccc2o1	4%	84*	-6%	-2%	49*	-8%
c1coc(C2Nc3ccccc3-c3nc4ccccc4n32)c1 (configuration not stated)	38%	63*	-15%	0%	31*	-6%
COc1ccc(-c2cc(C(=O)NCc3ccco3)c3ccccc3n2)c(OC)c1	-29%	-4	4%	0%	10	-2%
Cc1ccc(NC(=O)Nc2ccc3c(c2)OCO3)c(Br)c1	8%	192	2%	3%	43*	-1%
O=C(OCc1nnc(-c2ccccc2)o1)c1ccc2c(c1)OCCO2	-19%	45*	-2%	2%	22*	0%
COc1ccc(OCc2cc(C(=O)N3CCSCC3)no2)c(Cl)c1	3%	143*	-1%	11%	67*	nt
COC(=O)c1c(S(=O)(=O)N2CCOCC2)c(C)n(C)c1C	-9%	-3	-1%	-3%	0	nt
CCCCOc1ccc(-c2ncc([N+](=O)[O-])cn2)cc1	1%	18	0%	1%	-2	0%
COc1ccc(NC(=O)CN(C)C(=O)c2ccc(OCc3ccccc3)c(OC)c2)cc1	3%	nt	nt	-6%	nt	nt
CCN(C(=O)/C=C/c1ccc2c(c1)OCO2)c1ccccc1	-5%	43*	0%	-9%	21*	5%
CC1(C)CC(=O)c2cnc(NC(=O)c3ccco3)nc2C1	5%	84*	-3%	6%	20	2%
O=c1[nH]nc(CNc2ccc(O)cc2)c2ccccc12	35µM*	-20	-9%	-16%	1	18µM*
Cc1csc(=O)n1CCC(=O)OCC(=O)N(C)c1c(N)n(Cc2ccccc2)c(=O)[nH]c1=O	nt	nt	nt	-9%	nt	nt
COc1ccc(OC)c(-c2csc(N(Cc3ccco3)C(=O)c3ccco3)n2)c1	-12%	32	7%	6%	9	-5%
CSc1ccccc1NC(=O)N1CCCC(C(=O)c2ccc3c(c2)OCO3)C1 (configuration not stated)	-10%	-4	5%	0%	-2	0%
CC(C)c1ccc(NC(=O)Cn2cc(S(=O)(=O)N3CCN(c4ccccc4F)CC3)c3ccccc3c2=O)cc1	-1%	nt	nt	0%	nt	nt
Nc1c(C(=O)c2ccccc2)sc2nsc(SCCN3CCOCC3)c12	-10%	29*	5%	-2%	23*	-22%
Cc1nnc(CN(C)C(=O)c2cc(COc3ccc(F)cc3Cl)on2)o1	-7%	93*	-2%	-4%	38*	nt
O=C(CN(c1ccc(Cl)c(C(F)(F)F)c1)S(=O)(=O)c1ccccc1)N1CCc2ccccc2C1	-3%	nt	nt	7%	nt	nt
